# Source: article PMC7862700, “An all-to-all approach to the identification of sequence-specific readers for epigenetic DNA modifications on cytosine”
# How the values were obtained:
# Experiment in all cases: DAPPL (digital affinity profiling via proximity ligation, sequencing); 10 mM Tris-HCl pH 7.5, 50 mM NaCl, 1 mM DTT, 4% glycerol, room temperature, 30 min; GST-TFs on glutathione beads, 16-mer random dsDNA library, 0.1% formaldehyde crosslink after washing; high values mean tight binding
# Settings in all cases: protein: recombinant; tags: N-terminal GST; dsDNA, one strand shown
# FLI1 = target: T1, FLI1 (Homo sapiens, UniProt Q01543 1-452)
# T1 sequence: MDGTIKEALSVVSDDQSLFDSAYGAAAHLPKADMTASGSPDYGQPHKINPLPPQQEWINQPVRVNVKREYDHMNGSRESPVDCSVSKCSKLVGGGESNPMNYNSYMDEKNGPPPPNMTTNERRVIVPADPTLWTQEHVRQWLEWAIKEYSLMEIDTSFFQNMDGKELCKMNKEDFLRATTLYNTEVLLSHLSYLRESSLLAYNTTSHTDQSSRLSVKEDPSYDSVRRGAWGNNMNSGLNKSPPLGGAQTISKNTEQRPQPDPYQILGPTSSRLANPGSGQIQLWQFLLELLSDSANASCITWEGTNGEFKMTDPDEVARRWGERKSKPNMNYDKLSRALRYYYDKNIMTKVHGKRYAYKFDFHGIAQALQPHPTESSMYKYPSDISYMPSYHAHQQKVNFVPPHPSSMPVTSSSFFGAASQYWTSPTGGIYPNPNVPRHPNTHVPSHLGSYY
# Summary of the method: (§1)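 Yeast served to express human transcription factors as GST fusions, which were then captured on glutathione beads and labelled with DNA barcodes. Pooled with a tag-only sample, they were incubated with 200 nmole of a 16-mer random double-stranded DNA library for 30 min at room temperature in Tris/NaCl/DTT/glycerol buffer, washed, crosslinked with 0.1% formaldehyde, ligated by proximity, amplified by PCR and sequenced. Dividing each hexamer's read frequency for a factor by its frequency for the tag-only sample gives the binding signal.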
# ELK1 = target: T2, ELK1 (Homo sapiens, UniProt P19419 1-428)
# T2 sequence: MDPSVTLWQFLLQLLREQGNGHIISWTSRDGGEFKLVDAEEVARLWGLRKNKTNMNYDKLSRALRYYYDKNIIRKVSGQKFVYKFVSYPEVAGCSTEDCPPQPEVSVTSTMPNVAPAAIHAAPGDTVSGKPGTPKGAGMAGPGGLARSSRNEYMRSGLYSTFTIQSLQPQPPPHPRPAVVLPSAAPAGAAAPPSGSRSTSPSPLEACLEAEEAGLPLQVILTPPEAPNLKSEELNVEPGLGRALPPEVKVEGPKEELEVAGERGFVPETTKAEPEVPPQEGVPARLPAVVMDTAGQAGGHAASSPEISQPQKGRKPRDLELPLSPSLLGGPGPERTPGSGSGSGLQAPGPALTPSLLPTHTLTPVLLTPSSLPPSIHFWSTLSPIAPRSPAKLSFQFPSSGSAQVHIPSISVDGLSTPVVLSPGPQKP
# Summary of the method: as §1
# GABPA = target: T3, GABPA (Homo sapiens, UniProt Q06546 1-454)
# T3 sequence: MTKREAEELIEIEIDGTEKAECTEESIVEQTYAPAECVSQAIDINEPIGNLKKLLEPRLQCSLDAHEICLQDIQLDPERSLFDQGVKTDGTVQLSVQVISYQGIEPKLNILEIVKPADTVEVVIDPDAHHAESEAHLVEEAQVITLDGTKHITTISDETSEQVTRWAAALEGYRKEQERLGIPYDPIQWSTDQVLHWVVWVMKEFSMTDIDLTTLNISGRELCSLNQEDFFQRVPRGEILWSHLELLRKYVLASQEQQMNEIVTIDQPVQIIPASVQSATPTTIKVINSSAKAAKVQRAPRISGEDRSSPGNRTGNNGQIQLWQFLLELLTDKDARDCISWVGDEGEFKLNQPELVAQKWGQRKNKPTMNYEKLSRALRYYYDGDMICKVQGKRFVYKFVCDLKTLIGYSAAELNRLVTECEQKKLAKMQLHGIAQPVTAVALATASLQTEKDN
# Summary of the method: as §1
# ERG = target: T4, ERG (Homo sapiens, UniProt P11308 1-479)
# T4 sequence: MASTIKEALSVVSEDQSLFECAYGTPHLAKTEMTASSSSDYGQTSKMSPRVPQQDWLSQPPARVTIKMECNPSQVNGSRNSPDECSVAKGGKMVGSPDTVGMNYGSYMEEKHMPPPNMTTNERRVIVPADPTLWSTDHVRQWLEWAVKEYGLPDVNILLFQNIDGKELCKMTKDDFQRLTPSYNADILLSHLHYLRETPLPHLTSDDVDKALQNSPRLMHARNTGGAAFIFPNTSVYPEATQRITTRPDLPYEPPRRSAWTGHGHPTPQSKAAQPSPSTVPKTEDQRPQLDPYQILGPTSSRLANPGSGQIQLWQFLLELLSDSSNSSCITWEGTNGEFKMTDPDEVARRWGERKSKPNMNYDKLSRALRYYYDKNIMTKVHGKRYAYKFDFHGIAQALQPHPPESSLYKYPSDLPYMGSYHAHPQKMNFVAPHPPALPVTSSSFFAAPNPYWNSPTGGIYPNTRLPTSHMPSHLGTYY
# Summary of the method: as §1
# ELF1 = ELF1 (Homo sapiens, UniProt P32519 1-619)
# Summary of the method: as §1
# SPIB = SPIB (Homo sapiens, UniProt Q01892 1-262)
# Summary of the method: as §1
# ELK3 = target: T5, ELK3 (Homo sapiens, UniProt P41970 1-407)
# T5 sequence: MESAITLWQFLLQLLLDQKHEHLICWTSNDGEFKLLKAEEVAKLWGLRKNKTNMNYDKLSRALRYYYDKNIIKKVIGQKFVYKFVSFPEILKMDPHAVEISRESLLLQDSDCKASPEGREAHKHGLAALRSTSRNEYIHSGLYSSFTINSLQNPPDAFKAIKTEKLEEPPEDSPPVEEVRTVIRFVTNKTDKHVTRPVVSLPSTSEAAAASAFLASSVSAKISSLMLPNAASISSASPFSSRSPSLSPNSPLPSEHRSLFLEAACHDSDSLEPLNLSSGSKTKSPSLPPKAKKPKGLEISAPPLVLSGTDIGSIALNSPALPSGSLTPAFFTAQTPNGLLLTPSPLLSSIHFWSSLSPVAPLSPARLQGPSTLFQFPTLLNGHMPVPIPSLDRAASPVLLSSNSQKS
# Summary of the method: as §1
# SPIC = target: T6, SPIC (Homo sapiens, UniProt Q8N5J4 1-248)
# T6 sequence: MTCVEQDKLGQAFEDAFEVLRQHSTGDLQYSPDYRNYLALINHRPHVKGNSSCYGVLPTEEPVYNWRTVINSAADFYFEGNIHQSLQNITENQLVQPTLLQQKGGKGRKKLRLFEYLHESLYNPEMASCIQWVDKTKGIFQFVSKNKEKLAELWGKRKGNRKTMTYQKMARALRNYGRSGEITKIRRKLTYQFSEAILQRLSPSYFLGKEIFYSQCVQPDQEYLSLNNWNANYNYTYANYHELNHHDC
# Summary of the method: as §1
# ELF4 = ELF4 (Homo sapiens, UniProt Q99607 1-663)
# Summary of the method: as §1
# Sequence of ELF4 (Q99607 whole entry): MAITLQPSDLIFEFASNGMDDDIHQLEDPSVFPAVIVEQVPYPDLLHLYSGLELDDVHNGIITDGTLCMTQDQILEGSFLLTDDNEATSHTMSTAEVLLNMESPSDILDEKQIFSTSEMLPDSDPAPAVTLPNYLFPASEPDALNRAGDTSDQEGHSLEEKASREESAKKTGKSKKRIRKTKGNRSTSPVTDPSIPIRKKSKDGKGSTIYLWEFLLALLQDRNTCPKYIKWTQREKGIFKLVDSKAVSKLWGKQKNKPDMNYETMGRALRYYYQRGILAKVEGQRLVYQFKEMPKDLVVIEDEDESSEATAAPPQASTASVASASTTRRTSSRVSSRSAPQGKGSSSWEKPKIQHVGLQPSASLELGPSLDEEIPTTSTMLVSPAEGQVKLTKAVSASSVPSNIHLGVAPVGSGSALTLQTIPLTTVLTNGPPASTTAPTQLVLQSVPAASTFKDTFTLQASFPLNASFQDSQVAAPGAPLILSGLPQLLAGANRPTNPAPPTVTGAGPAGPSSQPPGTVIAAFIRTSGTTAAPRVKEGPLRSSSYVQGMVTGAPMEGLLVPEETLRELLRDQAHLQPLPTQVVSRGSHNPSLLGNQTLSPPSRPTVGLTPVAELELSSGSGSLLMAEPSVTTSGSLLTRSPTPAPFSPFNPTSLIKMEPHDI
# Sequence of ELF1 (P32519 whole entry): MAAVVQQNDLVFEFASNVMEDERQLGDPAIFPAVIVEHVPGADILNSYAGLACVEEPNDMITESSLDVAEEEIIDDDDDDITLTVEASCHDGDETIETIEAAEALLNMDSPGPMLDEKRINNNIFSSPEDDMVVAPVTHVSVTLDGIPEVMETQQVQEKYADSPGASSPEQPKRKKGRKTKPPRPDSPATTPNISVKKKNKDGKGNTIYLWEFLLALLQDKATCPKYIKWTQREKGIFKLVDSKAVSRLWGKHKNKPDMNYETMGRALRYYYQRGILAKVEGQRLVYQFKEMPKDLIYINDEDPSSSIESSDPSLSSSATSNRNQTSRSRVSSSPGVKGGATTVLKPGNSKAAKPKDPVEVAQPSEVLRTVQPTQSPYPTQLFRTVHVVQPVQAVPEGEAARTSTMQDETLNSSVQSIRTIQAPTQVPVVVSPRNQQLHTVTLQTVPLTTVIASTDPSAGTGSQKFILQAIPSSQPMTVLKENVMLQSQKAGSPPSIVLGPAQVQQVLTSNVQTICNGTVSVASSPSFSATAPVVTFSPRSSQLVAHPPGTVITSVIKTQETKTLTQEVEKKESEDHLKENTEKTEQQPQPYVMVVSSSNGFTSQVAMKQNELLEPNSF
# Sequence of SPIB (Q01892 whole entry): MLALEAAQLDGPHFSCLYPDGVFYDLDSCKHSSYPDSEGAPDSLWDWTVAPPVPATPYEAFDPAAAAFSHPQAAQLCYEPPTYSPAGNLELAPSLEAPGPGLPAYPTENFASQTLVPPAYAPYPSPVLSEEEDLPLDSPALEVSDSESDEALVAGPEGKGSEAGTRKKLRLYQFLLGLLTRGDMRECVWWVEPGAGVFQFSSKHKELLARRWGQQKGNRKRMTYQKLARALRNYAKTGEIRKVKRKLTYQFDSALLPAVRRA
sequence,measurement,setting,value
ATAAGA,binding signal,FLI1,"1.02 fold enrichment (6-mer frequency, TF over GST control)"
same,binding signal,ELK1,"1.12 fold enrichment (6-mer frequency, TF over GST control)"
same,binding signal,GABPA,"1.08 fold enrichment (6-mer frequency, TF over GST control)"
same,binding signal,ERG,"1.11 fold enrichment (6-mer frequency, TF over GST control)"
same,binding signal,ELF1,"1.04 fold enrichment (6-mer frequency, TF over GST control)"
same,binding signal,SPIB,"1.04 fold enrichment (6-mer frequency, TF over GST control)"
same,binding signal,ELK3,"1.13 fold enrichment (6-mer frequency, TF over GST control)"
same,binding signal,SPIC,"1.03 fold enrichment (6-mer frequency, TF over GST control)"
same,binding signal,ELF4,"1.06 fold enrichment (6-mer frequency, TF over GST control)"
